Bioassay records deposited in PubChem by National Center for Advancing Translational Sciences (NCATS).
Shown are actives, neighbours in structure and some others; about 19% of the full set was active somewhere.
HT1080 IDH1KD tx = qHTS for induction of synthetic lethality in tumor cells producing 2HG: qHTS for the HT-1080-IDH1KD cell line. AID 686971, 2013. Potency, µM (top dose mostly 46.1 µM), actives largely listed as cytotoxic. actives 2% (n = 360,000). HT-1080 IDH1 knockdown viability, ATP luminescence, 48 h
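Using the IDH1-knockdown HT-1080 line run in the same batch and compound series as the NT line, viability after 48 h at 37 °C was determined by CellTiter-Glo luminescence and expressed as % activity.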
HT1080-NT tox = qHTS for induction of synthetic lethality in tumor cells producing 2HG: qHTS for the HT-1080-NT fibrosarcoma cell line; HT-1080-NT fibrosarcoma viability, CellTiter-Glo ATP luminescence, 48 h; Potency, µM (highest dose often 46.1 µM), hits mostly cytotoxic; actives 1.6% (n = 360,000);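 also: NT is the 2HG producing partner of a matched IDH1 knockdown line; nearly all actives have a fitted effect of over 55% in size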
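750 cells/well, RPMI + 5% FBS; 2 h settle, compound pin-transfer, 48 h at 37 degrees C. CellTiter-Glo 10 min RT, luminescence. Normalized to DMSO and media-only wells.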
IL-1B inflam inh = qHTS for Inhibitors of Inflammasome Signaling: IL-1-beta AlphaLISA Primary Screen. THP-1 LPS/ATP IL-1B secretion, AlphaLISA, 16 h; active compounds read low. activity change, % at 57.5 µM. actives 4.7% (n = 360,000). AID 743279, 2014; in the data active = activity change below about -50%; inconclusive = mostly about -30% to -49%
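THP-1 cells pretreated 1 hr with compounds (up to 57.5 uM final), then stimulated with LPS (250 ng/mL final) plus ATP (1.25 mM final); secreted IL-1B measured by AlphaLISA after 16 hr, decreased signal indicating inhibition.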
DT40 TDP1 CPT = qHTS for Inhibitors of human tyrosyl-DNA phosphodiesterase 1 (TDP1): qHTS in cells in presence of CPT; chicken DT40 Tdp1-/-;hTDP1 cells + 20 nM CPT, ATP luminescence, 48 h; Potency, µM (top dose mostly 46.2 µM), most hits filed as inhibitors; actives 12% (n = 420,000); also: nearly all actives have a fitted effect of over 55% in size
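Chicken DT40 Tdp1-/- cells complemented with human TDP1, 400 cells/well, exposed to compounds plus 20 nM camptothecin for at least 48 h at 37 C; viability read as ATP content by CellTiter-Glo luminescence.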
DT40 TDP1 no CPT = qHTS for Inhibitors of human tyrosyl-DNA phosphodiesterase 1 (TDP1): qHTS in cells in absence of CPT; DT40 Tdp1-/- hTDP1 cells, no CPT, ATP luminescence, 48 h; Potency, µM (titrated, usually from 46.2 µM), usual class: inhibitors; actives 15% (n = 420,000); AID 686978, 2013; also: nearly all actives have a fitted effect of over 55% in size
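Cells were dispensed at 400 per well, compounds added by pin tool, plates incubated ≥48 hr at 37 °C, then CellTiter-Glo added for 30 min at room temperature before luminescence reading. Line: DT40 Tdp1-/- complemented with hTDP1; camptothecin omitted.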
Each line names hits and unclear results; the compound was inactive in the other large screens. Unless noted, calls follow the shape of the dose curve; as a rule, active = well fitted curve in the direction sought with a large enough effect; inconclusive = small, poorly fitted or top-dose-only effect, or another doubt; inactive = no such curve, though single readings can be large; an effect the other way counts as inactive or inconclusive.

Cc1cc(C)c2c(N)c(C(=O)Nc3ccccc3Cl)sc2n1	HT1080 IDH1KD tx inconclusive, HT1080-NT tox inconclusive, DT40 TDP1 CPT inconclusive, DT40 TDP1 no CPT inconclusive
O=C(c1ccc2c(=O)n(Cc3ccco3)c(=S)[nH]c2c1)N1CCN(Cc2ccc3c(c2)OCO3)CC1	DT40 TDP1 CPT 14µM, DT40 TDP1 no CPT 11µM (no result: IL-1B inflam inh)
CC(=O)Nc1ccc(OCC(O)CN2C(C)(C)CC(O)CC2(C)C)cc1 (stereo unspecified)	none
CN(C(=O)/C=C/c1ccc([N+](=O)[O-])s1)c1ccccc1	HT1080 IDH1KD tx inconclusive, IL-1B inflam inh -51.6, DT40 TDP1 CPT 10.3µM, DT40 TDP1 no CPT 5.17µM
COc1ccc(C(=O)N2CCCC(c3cc(C(=O)NCc4ccc(F)cc4)no3)C2)cc1 (stereo unspecified)	DT40 TDP1 CPT 15µM, DT40 TDP1 no CPT inconclusive
Cc1ccc(-c2nnc3ccccc3c2C(=O)Nc2ccccc2F)cc1	none (no result: HT1080 IDH1KD tx, HT1080-NT tox, IL-1B inflam inh)
CC(=O)Oc1ccc(C2=Cc3ccc(OC(C)=O)cc3OC2C)cc1 (stereo unspecified)	HT1080 IDH1KD tx 16.4µM, HT1080-NT tox inconclusive, DT40 TDP1 CPT 18.4µM, DT40 TDP1 no CPT 11.6µM
CCc1sc(C(=O)Nc2cccnc2)cc1Br	none
COc1ccc(NC(=O)C2(c3ccccc3)CCCC2)cc1	DT40 TDP1 no CPT inconclusive
CCOC(=O)[C@]12CCCC=C1N(CCC1=CCCCC1)C(=O)[C@H](CC(=O)NCC13CC4CC(CC(C4)C1)C3)C2	HT1080 IDH1KD tx inconclusive, HT1080-NT tox inconclusive, DT40 TDP1 CPT inconclusive, DT40 TDP1 no CPT inconclusive
CCN(C(=O)CSc1n[nH]c(-c2cc(Cl)ccc2OC)n1)C1CCS(=O)(=O)C1 (stereo unspecified)	none
NC(=O)C1(N2CCCCC2)CCN(C(=S)Nc2cccc(Cl)c2)CC1	none
OC(COc1ccc(OCC(O)CN2CCCCC2)cc1)CN1CCCCC1 (stereo unspecified)	IL-1B inflam inh inconclusive, DT40 TDP1 no CPT inconclusive
Cc1[nH]c2ccccc2c1C1=NNC(=Nc2ccc(F)cc2)SC1	IL-1B inflam inh -66, DT40 TDP1 CPT inconclusive, DT40 TDP1 no CPT inconclusive
CC1CCCN(C(=O)c2cc(-c3cccs3)nc3ccccc23)C1 (stereo unspecified)	DT40 TDP1 CPT inconclusive, DT40 TDP1 no CPT 23µM
O=C1[C@@H]2CSCN2C(=O)CN1Cc1c(F)cccc1Cl	none
CCN1C(=O)C(O)(CC(=O)c2ccc(-n3cccc3)cc2)c2ccccc21 (stereo unspecified)	DT40 TDP1 CPT inconclusive, DT40 TDP1 no CPT inconclusive
O=C(COc1ccc(S(=O)(=O)NC2CCCCC2)cc1Cl)Nc1ccc2c(c1)OCO2	HT1080 IDH1KD tx inconclusive, HT1080-NT tox inconclusive, IL-1B inflam inh -58.8, DT40 TDP1 CPT inconclusive, DT40 TDP1 no CPT inconclusive
O=C(CSc1nc2ccccc2[nH]1)N1CCN(c2ccccc2)CC1	none
O=C(COc1ccc(Cl)cc1)NCCCNC(=O)c1ccncc1	none
COc1cc(C)ccc1N(CCCN1C(=O)c2cccc3cccc(c23)C1=O)C(=O)c1cccs1	DT40 TDP1 CPT 9.2µM, DT40 TDP1 no CPT 9.2µM
Cn1c(=O)n(C)c2cc(NS(=O)(=O)c3ccccc3)c(NCc3ccccc3)cc21	DT40 TDP1 CPT 14.6µM, DT40 TDP1 no CPT inconclusive (no result: HT1080 IDH1KD tx, HT1080-NT tox, IL-1B inflam inh)
Cc1cccc(NC(=O)CCc2ccc(N3C(N)=NC(N)=NC3(C)C)cc2)c1	HT1080 IDH1KD tx 0.46µM, HT1080-NT tox 1µM, DT40 TDP1 CPT 0.33µM, DT40 TDP1 no CPT 0.37µM
COc1ccccc1N1CCN(C(=O)c2ccc3ncsc3c2)CC1	HT1080 IDH1KD tx 8.2µM, HT1080-NT tox 11.6µM, DT40 TDP1 CPT 6.51µM, DT40 TDP1 no CPT 2.31µM
Cn1ncc2c(N3CCC(Cc4ccccc4)CC3)ncnc21	HT1080 IDH1KD tx inconclusive, DT40 TDP1 CPT inconclusive, DT40 TDP1 no CPT 16.4µM
CC1CCCCN1CCNC(=O)c1ccc2c(=O)n(Cc3ccc(Cl)cc3)c(=S)[nH]c2c1 (stereo unspecified)	HT1080 IDH1KD tx 23µM, HT1080-NT tox 21µM, IL-1B inflam inh -97, DT40 TDP1 CPT inconclusive, DT40 TDP1 no CPT inconclusive
Cc1ccc(OCC(=O)N(Cc2ccc(Cl)cc2)Cc2ccco2)cc1C	DT40 TDP1 CPT inconclusive, DT40 TDP1 no CPT 21µM (no result: HT1080 IDH1KD tx, HT1080-NT tox, IL-1B inflam inh)
